These results are taken from PubChem BioAssay.

A short description of assay [1]: binders of probe aFSTL3 on microarray, primary screen, stem cell growth factor project, biochemical, small-molecule microarray, fluorescence 635/667 (AID 1064).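 Note: measures binding of the biotinylated anti-FSTL3 antibody to printed compounds.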 Conditions: higher = more signal.
A short description of assay [2]: binders from COS7 lysate, DM2A8 probe, primary screen, torsin A project, cell lysate, small-molecule microarray, fluorescence 635/667 (AID 1065). Conditions: higher = more signal, COS7 lysate expressing mutant human TOR1A.
Assay [3] is described as follows: binders of probe aFGF2 on microarray, primary screen, stem cell growth factor project, biochemical, small-molecule microarray, fluorescence 635/667 (AID 1067).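 Note: measures binding of biotinylated aFGF2 protein to printed compounds on slides; z-score merges feature fluorescence and signal-to-noise across triplicate slides.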 Conditions: higher = more signal.
Assay [4] is described as follows: binders of probe aFGF10 on microarray, primary screen, stem cell growth factor project, biochemical, small-molecule microarray, fluorescence 635/667 (AID 1071).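 Note: score merges 667 nm spot intensity and signal to noise from triplicate slides.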 Conditions: higher = more signal.
Assay [5] concerns the target Neurogenic locus notch homolog protein 2 (Homo sapiens) (UniProt Q04721). Put plainly: Notch2 binders on small-molecule microarrays, primary screen, biochemical, small-molecule microarray, 635 nm fluorescence, stem cell growth factors (AID 1073). Conditions: Notch2 binding, higher = more signal.
In assay [6] the target is Pro-neuregulin-1, membrane-bound isoform (Homo sapiens) (UniProt Q02297). Kind of assay: NRG1 binders on small-molecule microarrays, primary screen, psychiatric disease protein project, biochemical, small-molecule microarray, fluorescence 635/667 (AID 1075).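 Note: score combines 667 nm spot fluorescence with signal to noise.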 Conditions: NRG1 binding, 635 nm fluorescence, higher = more signal.
Chain of Pro-neuregulin-1, membrane-bound isoform (Homo sapiens) (Q02297 whole entry, looked up, the tested form may be a part, canonical isoform): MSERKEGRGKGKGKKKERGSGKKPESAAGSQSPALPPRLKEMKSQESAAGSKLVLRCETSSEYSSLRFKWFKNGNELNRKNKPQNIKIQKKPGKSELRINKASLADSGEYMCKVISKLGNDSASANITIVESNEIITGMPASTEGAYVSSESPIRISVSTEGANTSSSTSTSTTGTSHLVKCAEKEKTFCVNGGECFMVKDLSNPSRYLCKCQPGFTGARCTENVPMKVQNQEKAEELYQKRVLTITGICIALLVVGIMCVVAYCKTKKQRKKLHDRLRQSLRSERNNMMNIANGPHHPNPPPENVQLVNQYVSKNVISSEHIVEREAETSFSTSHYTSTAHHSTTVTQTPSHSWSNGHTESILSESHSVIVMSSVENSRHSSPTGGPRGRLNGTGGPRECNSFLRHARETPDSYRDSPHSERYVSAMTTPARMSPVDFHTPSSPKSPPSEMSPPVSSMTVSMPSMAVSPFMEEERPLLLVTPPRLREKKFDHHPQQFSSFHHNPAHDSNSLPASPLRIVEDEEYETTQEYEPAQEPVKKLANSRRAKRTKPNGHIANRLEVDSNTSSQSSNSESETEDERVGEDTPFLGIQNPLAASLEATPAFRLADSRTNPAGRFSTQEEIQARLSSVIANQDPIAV
Assay [7] has as its system Neuregulin-1 EGF-like domain. Kind of assay: binders of neuregulin-1 EGF-like domain, primary screen, biochemical, small-molecule microarray, 635 nm fluorescence (AID 1081).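 Note: binding of the protein to compounds printed on small-molecule microarray slides.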 Conditions: small-molecule microarray binding, higher = more signal.
Assay [8] in a line: FRG1 promoter luciferase signal modulators, primary screen, FRG1 inhibition for FSHD, cell-based, C2C12 myotubes, firefly/Renilla luciferase, luminescence (AID 1084). Conditions: higher = more signal, called active from +8 up or from −8 down.
The nature of assay [9]: binders of probe aFST on microarray, primary screen, stem cell growth factor project, biochemical, small-molecule microarray, fluorescence 635/667 (AID 1086).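 Note: score merges 667 nm fluorescence with signal-to-noise of each printed compound spot.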 Conditions: higher = more signal.
The nature of assay [10]: binders of probe aHhip on microarray, primary screen, stem cell growth factor project, biochemical, small-molecule microarray, fluorescence 635/667 (AID 1087).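 Note: score merges spot fluorescence at 667nm with spot signal to noise ratio.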 Conditions: higher = more signal.

Each structure is given as a SMILES string. The source made the active and inactive calls.

Chain of Neurogenic locus notch homolog protein 2 (Homo sapiens) (Q04721 whole entry, looked up, canonical isoform): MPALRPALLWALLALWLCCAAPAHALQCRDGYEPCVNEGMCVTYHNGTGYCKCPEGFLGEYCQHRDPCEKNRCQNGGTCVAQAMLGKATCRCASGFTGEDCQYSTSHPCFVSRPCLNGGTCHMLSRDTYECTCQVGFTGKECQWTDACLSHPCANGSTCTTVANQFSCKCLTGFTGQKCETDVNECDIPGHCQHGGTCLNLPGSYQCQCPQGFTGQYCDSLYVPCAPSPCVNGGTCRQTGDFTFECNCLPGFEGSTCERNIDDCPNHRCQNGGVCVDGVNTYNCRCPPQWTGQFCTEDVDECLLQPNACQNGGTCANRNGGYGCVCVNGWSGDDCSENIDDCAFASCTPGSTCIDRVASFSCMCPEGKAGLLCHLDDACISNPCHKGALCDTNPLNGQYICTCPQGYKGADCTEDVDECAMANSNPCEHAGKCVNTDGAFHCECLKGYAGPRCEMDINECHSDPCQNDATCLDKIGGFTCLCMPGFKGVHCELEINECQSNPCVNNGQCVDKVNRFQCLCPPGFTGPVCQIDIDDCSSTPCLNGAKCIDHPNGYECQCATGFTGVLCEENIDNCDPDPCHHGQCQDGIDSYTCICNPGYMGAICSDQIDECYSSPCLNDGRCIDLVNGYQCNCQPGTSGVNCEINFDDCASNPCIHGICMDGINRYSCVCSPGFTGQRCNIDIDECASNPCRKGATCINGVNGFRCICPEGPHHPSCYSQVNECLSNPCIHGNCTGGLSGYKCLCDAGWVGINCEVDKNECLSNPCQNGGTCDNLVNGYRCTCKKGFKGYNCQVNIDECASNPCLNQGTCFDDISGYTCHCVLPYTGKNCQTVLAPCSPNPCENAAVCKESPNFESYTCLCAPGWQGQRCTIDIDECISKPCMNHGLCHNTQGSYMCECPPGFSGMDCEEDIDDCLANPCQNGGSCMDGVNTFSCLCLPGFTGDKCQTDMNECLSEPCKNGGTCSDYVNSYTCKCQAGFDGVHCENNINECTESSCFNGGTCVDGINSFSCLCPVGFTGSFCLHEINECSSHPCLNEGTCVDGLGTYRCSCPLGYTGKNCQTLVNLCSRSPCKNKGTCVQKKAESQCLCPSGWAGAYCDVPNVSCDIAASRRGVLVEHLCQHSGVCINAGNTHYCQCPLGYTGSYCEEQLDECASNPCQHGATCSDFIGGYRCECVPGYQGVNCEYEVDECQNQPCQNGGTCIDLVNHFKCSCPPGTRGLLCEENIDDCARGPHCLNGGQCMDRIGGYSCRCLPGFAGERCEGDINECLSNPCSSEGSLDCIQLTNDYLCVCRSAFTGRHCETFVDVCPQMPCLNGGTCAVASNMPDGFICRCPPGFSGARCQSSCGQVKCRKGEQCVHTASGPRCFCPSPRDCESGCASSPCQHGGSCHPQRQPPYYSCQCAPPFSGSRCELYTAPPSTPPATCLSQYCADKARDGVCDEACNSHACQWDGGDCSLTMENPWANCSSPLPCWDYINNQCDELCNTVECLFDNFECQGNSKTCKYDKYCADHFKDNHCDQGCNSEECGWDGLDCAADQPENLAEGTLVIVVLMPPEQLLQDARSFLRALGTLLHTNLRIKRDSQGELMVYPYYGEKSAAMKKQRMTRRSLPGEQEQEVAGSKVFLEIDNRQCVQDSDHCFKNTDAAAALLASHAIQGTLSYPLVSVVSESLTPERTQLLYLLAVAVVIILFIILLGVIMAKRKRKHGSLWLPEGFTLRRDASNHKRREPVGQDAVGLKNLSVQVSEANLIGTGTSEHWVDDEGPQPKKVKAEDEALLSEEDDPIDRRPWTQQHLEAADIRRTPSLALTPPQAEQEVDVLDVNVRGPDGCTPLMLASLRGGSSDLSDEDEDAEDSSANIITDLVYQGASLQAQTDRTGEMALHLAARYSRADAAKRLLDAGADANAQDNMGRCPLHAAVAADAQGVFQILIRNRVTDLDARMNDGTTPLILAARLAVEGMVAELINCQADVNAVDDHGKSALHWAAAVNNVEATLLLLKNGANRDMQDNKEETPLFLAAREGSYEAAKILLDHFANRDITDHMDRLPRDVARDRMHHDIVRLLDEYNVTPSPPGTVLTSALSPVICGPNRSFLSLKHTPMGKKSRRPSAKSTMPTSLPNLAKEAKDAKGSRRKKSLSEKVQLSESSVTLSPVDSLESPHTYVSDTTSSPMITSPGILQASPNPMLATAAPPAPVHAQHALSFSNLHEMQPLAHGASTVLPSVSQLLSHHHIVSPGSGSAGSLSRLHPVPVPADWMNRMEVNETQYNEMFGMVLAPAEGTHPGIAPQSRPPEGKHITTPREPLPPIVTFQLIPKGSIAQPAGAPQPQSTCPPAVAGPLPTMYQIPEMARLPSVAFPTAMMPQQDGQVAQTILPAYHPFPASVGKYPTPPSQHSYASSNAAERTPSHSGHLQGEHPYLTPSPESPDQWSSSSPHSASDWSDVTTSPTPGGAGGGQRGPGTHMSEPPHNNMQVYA

In the case of `O=C(CCN1CCOCC1)c1cccc(O)c1`, the composite z-score in assay [1] is -0.302; in assay [2] it was 1.79; in [3], -0.0521; in assay [4] it was 0.628; in assay [5], 1.31; in assay [6] it was 1.23. Further, the composite z-score in assay [7] is 1.17; in [9] it was 0.852; in assay [10], -0.0953. Also, the z-score in assay [8] was -1.28 (inactive).
`COCCOC(=O)N1C(=O)[C@@]2(c3cc(C#CC4(O)CCCCCC4)ccc31)[C@H](C(=O)N1CCCCCCC1)[C@H]1C(=O)O[C@H](c3ccccc3)[C@H](c3ccccc3)N1[C@@H]2c1ccccc1OCCO`: the composite z-score stood at 2.49 in assay [1]; 0.859 in [2]; 0.249 in [3]; 0.298 in assay [4]; 1.25 in [5]; 1.17 in [6]. Also, the values for the composite z-score in assay [7], in assay [9] and in assay [10] were 1.28, 2.2 and 1.04, respectively. Further, the z-score in assay [8] is 0.25 (inactive).
With `COc1ccc(CCN2C(=O)[C@@]3(Cc4ccccc42)c2ccccc2C(=O)N(Cc2ccccc2Cl)[C@H]3c2ccc(CO)cc2)cc1`, the composite z-score in [1] is 0.451; in assay [2], -0.73; in [3] it was -0.0744; in assay [4], -0.249; in assay [5], -0.13; in assay [6], -0.221. The composite z-score in assay [7] was 0.834; in assay [9], -0.285; in assay [10], -0.0994. The z-score in assay [8] was -0.236 (inactive).
Take `[N-]=[N+]=Nc1ccccc1C[C@]1(C(=O)NCCN2CCOCC2)N=C(c2ccc(OCCCO)cc2)O[C@H]1c1ccccc1`: the composite z-score in assay [1] is -0.283; in assay [2], 0.309; in assay [3], -0.085; in assay [4] it was 0.271; in assay [5], 1.05; in assay [6], 1.07. Besides, the figures for the composite z-score in assay [7], in assay [9] and in assay [10] were 1.25, 0.892 and 0.0373, respectively. Also, the z-score in assay [8] was -0.897 (inactive).
On to `COc1ccc([Si](C)(C)[C@H]2[C@H](CC(=O)N(CCO)Cc3ccccc3)O[C@@]3(C(=O)N(Cc4cccc(N5CCC5=O)c4)c4ccccc43)[C@@H]2C)cc1`, for which the composite z-score is 0.0204 in [1]; 0.906 in assay [2]; -0.131 in [3]; 0.55 in assay [4]; 0.629 in assay [5]; 1.18 in [6]. The composite z-score in assay [7] was 1.07; in assay [9], -0.194; in assay [10], -0.13. Also, the z-score in [8] was -1.55 (inactive).
Take `COC(=O)[C@@]1(Cc2ccccc2N=[N+]=[N-])COC(c2ccc(OCCCO)cc2)=N1`: the composite z-score in assay [1] was 1.34; in assay [2] it was 2.03; in assay [3] it was -0.0706; in [4], -0.282; in assay [5], 0.0164; in assay [6], 1.24. For the same molecule, the composite z-score turned out to be 1.21 in assay [7], 0.498 in assay [9] and 0.0176 in assay [10]. In addition, in [8], the z-score was -0.904 (inactive).
In the case of `C=CC[C@@H](OC(=O)Nc1ccc(OC)cc1)c1ccc(O)c2ccccc12`, the composite z-score in [1] is -0.316; in assay [2], 0.129; in [3], -0.0364; in [4], 0.224; in [5] it was 0.746; in assay [6] it was 0.263. Further, the composite z-score was 1.08 in assay [7], 0.56 in assay [9] and -0.0296 in [10]. For the same molecule, the z-score in assay [8] is 6.38 (inactive).
Consider `CC(=O)C1=CCC(c2ccccc2)N(S(=O)(=O)c2ccc(C)cc2)C1` (stereo not given), for which the composite z-score in assay [1] came out at 0.174; in assay [2], 0.453; in assay [3], 0.0592; in [4], 0.679; in assay [5] it was 0.691; in assay [6], 0.628. Further, the values for the composite z-score in assay [7], in assay [9] and in assay [10] were 1.23, 0.57 and -0.0142, respectively. The z-score in assay [8] is -2.72 (inactive).
Regarding `CC(C)(C)N1CC=CC23O[C@@H]4/C=C\CCCOC(=O)C4[C@H]2C(=O)N(CCO)[C@@H]3C1=O` (stereo not given in full), the composite z-score in assay [1] is 0.29; in [2], -1.05; in [3], -0.045; in assay [4] it was 0.588; in [5] it was -0.931; in assay [6], 0.208. Besides, the composite z-score in assay [7] was 0.938; in [9], -0.681; in [10] it was -0.236. The z-score in assay [8] is 0.911 (inactive).
For the molecule `COc1cc2c(cc1OC)CN(C(=O)[C@@H]1[C@H]3C(=O)O[C@H](c4ccccc4)[C@H](c4ccccc4)N3[C@H](c3ccccc3OCCO)[C@@]13C(=O)Nc1ccc(C#CCNC(N)=O)cc13)CC2`, the composite z-score in assay [1] was 0.309; in assay [2] it was 0.586; in assay [3], 0.0564; in assay [4], 0.837; in assay [5], 0.936; in [6], 0.852. Further, the composite z-score in [7] is 1.07; in [9], 0.237; in [10], -0.074. Moreover, the z-score in assay [8] was 0.297 (inactive).
For the molecule `CC(C)(C)OC(=O)CC[C@]1(C(=O)N2CCCCC2)N=C(c2ccc(OCCCO)cc2)O[C@H]1c1ccccc1N=[N+]=[N-]`, the composite z-score in assay [1] was 1.14; in assay [2], 0.933; in assay [3], -0.0328; in assay [4], 0.877; in assay [5], 1.32; in assay [6] it was 1.42. Moreover, the composite z-score in [7] stood at 1.3; in assay [9], 1.24; in assay [10], 0.0818. Further, in assay [8], the z-score is -0.275 (inactive).
On to `C=CCC(OC(C)=O)[C@@H]1[C@@H](N(Cc2ccc(-c3cccc(C(F)(F)F)c3)o2)C(=O)c2ccc(C)cc2)c2cc(OCCCO)ccc2N1C(=O)c1ccc(-c2ccccc2)cc1` (stereo not given in full), for which the composite z-score in assay [1] was -0.322; in assay [2], -0.179; in [3], -0.129; in assay [4], 0.265; in assay [5] it was 0.0105; in [6], -0.416. Also, the composite z-score is -0.515 in assay [7], 0.137 in assay [9] and -0.214 in assay [10]. Further, the z-score in assay [8] was 0.887 (inactive).
Regarding `CN(C)CCCCNC(=O)[C@H]1C[C@H]2C(=O)N[C@@H](Cc3ccccc3)C(=O)N2[C@H]1c1ccc(O)cc1`, the composite z-score is -0.289 in [1]; 0.703 in assay [2]; -0.0805 in assay [3]; 0.934 in [4]; 1.37 in assay [5]; 1.65 in assay [6]. For the same molecule, the composite z-score was 1.22 in assay [7], 0.748 in assay [9] and 0.107 in assay [10]. Moreover, the z-score in assay [8] is 1.85 (inactive).
